Values joined by “and” are separate entries in the source; they are usually repeats but may differ in a detail not shown here. Identical values can stand only once. In all, about 5,500 compounds went through this assay and about 2,000 (36%) were called active. About 18% were inconclusive and are not listed. No stated cut-off is given here; in the data, active means normalized growth mostly below about 0.91 (no sharp cut-off); inconclusive means no clear call, values can overlap the other calls; inactive means mostly above about 0.92. The list shows a part of the results.
Assay: chemical genetic growth profiling, strain panel (AID 1159580);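 further: tested at 20 µM; growth read once vehicle control cultures reached saturation at 30 °C; 1 = growth at the plate median or of vehicle wells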
Settings: growth OD

Measured: normalized growth

Cc1ncc(CNC(=O)N(CCCl)N=O)c(N)n1
inactive: S. cerevisiae deletion strains, locus YJR075W, strain HOC1, stronger effect = lower value 1.01 | S. cerevisiae deletion strains, locus YKL009W, strain mrt4, stronger effect = lower value 0.976 | S. cerevisiae deletion strains, locus YKL068W, stronger effect = lower value 1 | S. cerevisiae deletion strains, locus YKL085W, strain MDH1 (second series), stronger effect = lower value 0.996 | S. cerevisiae deletion strains, locus YKL085W, strain MDH1, stronger effect = lower value 0.996 | S. cerevisiae deletion strains, locus YKL160W, strain elf1, stronger effect = lower value 0.996 | S. cerevisiae deletion strains, locus YKL190W, strain CNB1, stronger effect = lower value 1.01 | S. cerevisiae deletion strains, locus YKR001C, strain vps1, stronger effect = lower value 0.974 | S. cerevisiae deletion strains, locus YKR026C, strain gcn3, stronger effect = lower value 1.02 | S. cerevisiae deletion strains, locus YKR091W, strain srl3, stronger effect = lower value 1 | S. cerevisiae deletion strains, locus YLL001W, strain dnm1, stronger effect = lower value 0.97 | S. cerevisiae deletion strains, locus YLL026W, stronger effect = lower value 1.01 | S. cerevisiae deletion strains, locus YLL041C, strain sdh2, stronger effect = lower value 1.01 | S. cerevisiae deletion strains, locus YLR027C, strain aat2, stronger effect = lower value 0.99 | S. cerevisiae deletion strains, locus YLR039C, strain RIC1, stronger effect = lower value 1.04 | S. cerevisiae deletion strains, locus YLR058C, strain SHM2, stronger effect = lower value 1.02 | S. cerevisiae deletion strains, locus YLR102C, strain apc9, stronger effect = lower value 0.983 | S. cerevisiae deletion strains, locus YLR113W, strain HOG1, stronger effect = lower value 0.982 | S. cerevisiae deletion strains, locus YLR221C, strain rsa3, stronger effect = lower value 1.03 | S. cerevisiae deletion strains, locus YLR258W, strain gsy2, stronger effect = lower value 1 | S. cerevisiae deletion strains, locus YLR262C, strain YPT6 (second series), stronger effect = lower value 1.07 | S. cerevisiae deletion strains, locus YLR262C, strain YPT6, stronger effect = lower value 1.03 | S. cerevisiae deletion strains, locus YLR268W, strain sec22, stronger effect = lower value 0.983 | S. cerevisiae deletion strains, locus YLR320W, strain mms22, stronger effect = lower value 1.03 | S. cerevisiae deletion strains, locus YLR330W, strain CHS5, stronger effect = lower value 1.02 | S. cerevisiae deletion strains, locus YLR342W, strain FKS1 (second series), stronger effect = lower value 1.01 | S. cerevisiae deletion strains, locus YLR342W, strain FKS1, stronger effect = lower value 1.02 | S. cerevisiae deletion strains, locus YLR357W, strain rsc2, stronger effect = lower value 1.02 | S. cerevisiae deletion strains, locus YLR370C, strain arc18, stronger effect = lower value 1.01 | S. cerevisiae deletion strains, locus YLR371W, strain rom2, stronger effect = lower value 0.981 | S. cerevisiae deletion strains, locus YLR384C, strain iki3, stronger effect = lower value 1.03 | S. cerevisiae deletion strains, locus YLR418C, strain cdc73, stronger effect = lower value 0.965 | S. cerevisiae deletion strains, locus YML016C, strain PPZ1, stronger effect = lower value 1.02 | S. cerevisiae deletion strains, locus YML120C, strain ndi1, stronger effect = lower value 0.991 | S. cerevisiae deletion strains, locus YML124C, strain tub3, stronger effect = lower value 0.989 | S. cerevisiae deletion strains, locus YMR058W, strain fet3, stronger effect = lower value 1.02 | S. cerevisiae deletion strains, locus YMR078C, strain ctf18, stronger effect = lower value 0.964 | S. cerevisiae deletion strains, locus YMR125W, strain sto1, stronger effect = lower value 1 | S. cerevisiae deletion strains, locus YMR129W, stronger effect = lower value 1.02 | S. cerevisiae deletion strains, locus YMR205C, strain PFK2, stronger effect = lower value 1.01 | S. cerevisiae deletion strains, locus YMR223W, strain ubp8, stronger effect = lower value 0.994 | S. cerevisiae deletion strains, locus YMR231W, strain pep5, stronger effect = lower value 1 | S. cerevisiae deletion strains, locus YMR263W, strain SAP30, stronger effect = lower value 1.01 | S. cerevisiae deletion strains, locus YMR307W, strain GAS1, stronger effect = lower value 0.992 and 1.01 | S. cerevisiae deletion strains, locus YNL067W, strain RPL9B, stronger effect = lower value 1.01 | S. cerevisiae deletion strains, locus YNL071W, strain lat1, stronger effect = lower value 1.01 | S. cerevisiae deletion strains, locus YNL128W, strain TEP1, stronger effect = lower value 1.01 and 1 | S. cerevisiae deletion strains, locus YNL153C, strain GIM3, stronger effect = lower value 1.02 and 0.991 | S. cerevisiae deletion strains, locus YNL175C, strain NOP13, stronger effect = lower value 0.997 | S. cerevisiae deletion strains, locus YNL183C, strain NPR1, stronger effect = lower value 0.913 | S. cerevisiae deletion strains, locus YNL197C, strain WHI3, stronger effect = lower value 0.999 | S. cerevisiae deletion strains, locus YNL209W, strain ssb2, stronger effect = lower value 0.992 | S. cerevisiae deletion strains, locus YNL224C, strain SQS1, stronger effect = lower value 1.01 | S. cerevisiae deletion strains, locus YNL233W, strain BNI4, stronger effect = lower value 1.01 | S. cerevisiae deletion strains, locus YNL248C, strain rpa49, stronger effect = lower value 1.02 | S. cerevisiae deletion strains, locus YNL250W, strain rad50, stronger effect = lower value 0.972 | S. cerevisiae deletion strains, locus YNL271C, strain bni1, stronger effect = lower value 0.979 | S. cerevisiae deletion strains, locus YNL298W, strain CLA4, stronger effect = lower value 0.996 | S. cerevisiae deletion strains, locus YNL307C, strain MCK1, stronger effect = lower value 1 | S. cerevisiae deletion strains, locus YNL322C, strain KRE1 (second series), stronger effect = lower value 0.937 | S. cerevisiae deletion strains, locus YNL322C, strain KRE1, stronger effect = lower value 1.01 | S. cerevisiae deletion strains, locus YNR049C, strain mso1, stronger effect = lower value 1.02 | S. cerevisiae deletion strains, locus YNR052C, strain pop2, stronger effect = lower value 0.983 | S. cerevisiae deletion strains, locus YOL006C, strain TOP1, stronger effect = lower value 1.02 | S. cerevisiae deletion strains, locus YOL012C, strain htz1 1.04 | S. cerevisiae deletion strains, locus YOL147C, strain pex11, stronger effect = lower value 0.978 | S. cerevisiae deletion strains, locus YOR001W, strain rrp6, stronger effect = lower value 1.03 | S. cerevisiae deletion strains, locus YOR061W, strain CKA2, stronger effect = lower value 1.02 | S. cerevisiae deletion strains, locus YOR069W, strain VPS5, stronger effect = lower value 1.02 | S. cerevisiae deletion strains, locus YOR070C, strain gyp1, stronger effect = lower value 1.03 | S. cerevisiae deletion strains, locus YOR080W, strain dia2, stronger effect = lower value 1.01 | S. cerevisiae deletion strains, locus YOR083W, strain WHI5 (second series), stronger effect = lower value 1.01 | S. cerevisiae deletion strains, locus YOR083W, strain WHI5, stronger effect = lower value 0.979 | S. cerevisiae deletion strains, locus YOR106W, strain vam3, stronger effect = lower value 0.959 | S. cerevisiae deletion strains, locus YOR136W, strain idh2, stronger effect = lower value 0.981 | S. cerevisiae deletion strains, locus YOR144C, strain elg1, stronger effect = lower value 0.978 | S. cerevisiae deletion strains, locus YOR184W, strain ser1, stronger effect = lower value 0.989 | S. cerevisiae deletion strains, locus YOR231W, strain MKK1, stronger effect = lower value 0.953 | S. cerevisiae deletion strains, locus YOR265W, strain rbl2, stronger effect = lower value 1.01 | S. cerevisiae deletion strains, locus YOR270C, strain vph1, stronger effect = lower value 1.03 | S. cerevisiae deletion strains, locus YOR290C, strain snf2, stronger effect = lower value 0.993 | S. cerevisiae deletion strains, locus YOR316C, strain cot1, stronger effect = lower value 0.99 | S. cerevisiae deletion strains, locus YPL051W, strain arl3, stronger effect = lower value 0.974 | S. cerevisiae deletion strains, locus YPL055C, strain LGE1, stronger effect = lower value 1.02 | S. cerevisiae deletion strains, locus YPL078C, strain atp4, stronger effect = lower value 0.98 | S. cerevisiae deletion strains, locus YPL106C, strain sse1, stronger effect = lower value 1.02 | S. cerevisiae deletion strains, locus YPL240C, strain hsp82, stronger effect = lower value 1.01 | S. cerevisiae deletion strains, locus YPL241C, strain CIN2, stronger effect = lower value 1.02 | S. cerevisiae deletion strains, locus YPL256C, strain CLN2, stronger effect = lower value 0.989 | S. cerevisiae deletion strains, locus YPR119W, strain clb2, stronger effect = lower value 0.978 | S. cerevisiae deletion strains, locus YPR141C, strain kar3, stronger effect = lower value 0.987 | S. cerevisiae deletion strains, locus YPR163C, strain tif3, stronger effect = lower value 0.98 | S. cerevisiae deletion strains, locus YPR167C, strain met16, stronger effect = lower value 0.982 | S. cerevisiae deletion strains, strain wtn01, stronger effect = lower value 0.987 | S. cerevisiae strains, strain wild type, stronger effect = lower value 1.01
active: S. cerevisiae deletion strains, locus YML032C, strain rad52, stronger effect = lower value 0.903

Source: PubChem BioAssay AID1159580 (chemical genetic matrix, 2015)
